Laboratory results taken from PubChem BioAssay (EPA / NIEHS).
Activity calls are given as the source filed them. Rule for the calls: active = hit-call score of the fitted dose curve at least 0.9, where 1 is the maximum; inactive = score below 0.9.

Read-out: Interferon-gamma inducible Protein 10 (IP10), CXCL10 (gene 3627)
Experiment: BSK_BE3C_IP10: BioMAP Diversity Plus: BE3C Assay for Interferon-gamma inducible Protein 10 (IP10) Biomarker Activity (AID 2283034)
Settings: primary human bronchial epithelial cells; actives raise or lower the signal
Procedure, shortened: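 Chemical is dosed onto human lung bronchial epithelial primary cells, cultures are incubated 24 h, and IP-10 is then quantified by ELISA. Gain or loss of signal is fitted in both directions relative to DMSO.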

Row | SMILES | outcome | AC50
1 | CC(C)(C)OOC(C)(C)CCC(C)(C)OOC(C)(C)C | inactive | 
2 | c1ccc2c(c1)oc1ccccc12 | inactive | 
3 | Nc1ccc([N+](=O)[O-])cc1 | inactive | 
4 | Nc1ccc(Oc2ccc(N)cc2)cc1 | inactive | 
5 | COC(=O)c1ccccc1N | inactive | 
6 | c1ccc2c(c1)-c1cccc3cccc-2c13 | inactive | 
7 | O=C(O)C1C2CCC(O2)C1C(=O)O (centres undefined) | inactive | 
8 | O=P(OCCCl)(OCCCl)OCCCl | inactive | 
9 | CC(C)(OOC(C)(C)c1ccccc1)c1ccccc1 | inactive | 
10 | CC(C)N(Cc1ccccc1)C(=O)C(C)(C)C | inactive | 
11 | CS(=O)(=O)NC(=O)c1cc(Oc2ccc(C(F)(F)F)cc2Cl)ccc1[N+](=O)[O-] | inactive | 
12 | [O-][Cl+]O | inactive | 
13 | CCN(CC)CCO | inactive | 
14 | O=C(Oc1ccc(Br)cc1)N1CCN2CCC1CC2 | inactive | 
15 | O=[N+]([O-])C(Br)(CO)CO | inactive | 
16 | c1ccc(C2CO2)cc1 (centres undefined) | inactive | 
17 | c1ccc(N=Nc2ccccc2)cc1 | inactive | 
18 | Oc1ccc2ccc3cccc4ccc1c2c34 |  | 31.3 µM (active)
19 | CCC[CH2][Sn]([Cl])([CH2]CCC)[CH2]CCC |  | 0.324 µM (active)
20 | COP(=S)(OC)SCN1C(=O)c2ccccc2C1=O | inactive | 
21 | [Cl-].[Cl-].[Hg+2] |  | 34.9 µM (active)
22 | CCN(CC)N=O | inactive | 
23 | Nc1ccc(N=Nc2ccccc2)cc1 | inactive | 
24 | CCOC(=O)[C@]1(c2ccccc2)Oc2ccccc2[C@@H]1N | inactive | 
25 | c1ccc(NNc2ccccc2)cc1 | inactive | 
26 | CCCCCOC(=O)c1ccccc1C(=O)OCCCCC | inactive | 
27 | CCCCCCCCOC(=O)c1ccc(C(=O)OCCCCCCCC)c(C(=O)OCCCCCCCC)c1 | inactive | 
28 | O=[N+]([O-])c1ccc(Oc2ccc(Cl)cc2Cl)cc1 | inactive | 

Read-out: Monokine induced gamma interferon (MIG), CXCL9 (gene 4283)
Experiment: BSK_BE3C_MIG: BioMAP Diversity Plus: BE3C Assay for Monokine induced gamma interferon (MIG) Biomarker Activity (AID 2283035);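 for outcome: MIG protein measured by ELISA in BE3C cultures after 24 h of dosing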
Settings: primary human bronchial epithelial cells; actives raise or lower the signal
Procedure, shortened: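 Primary human bronchial epithelial cells treated for 24 h; MIG levels measured by ELISA, fitted bidirectionally versus DMSO. Parallel SRB total-protein staining assessed cytotoxicity.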

Row | SMILES | outcome | AC50
29 | CC(C)(C)OOC(C)(C)CCC(C)(C)OOC(C)(C)C | inactive | 
30 | c1ccc2c(c1)oc1ccccc12 | inactive | 
31 | Nc1ccc([N+](=O)[O-])cc1 | inactive | 
32 | Nc1ccc(Oc2ccc(N)cc2)cc1 | inactive | 
33 | COC(=O)c1ccccc1N | inactive | 
34 | c1ccc2c(c1)-c1cccc3cccc-2c13 | inactive | 
35 | O=C(O)C1C2CCC(O2)C1C(=O)O (centres undefined) | inactive | 
36 | O=P(OCCCl)(OCCCl)OCCCl | inactive | 
37 | CC(C)(OOC(C)(C)c1ccccc1)c1ccccc1 | inactive | 
38 | CC(C)N(Cc1ccccc1)C(=O)C(C)(C)C | inactive | 
39 | CS(=O)(=O)NC(=O)c1cc(Oc2ccc(C(F)(F)F)cc2Cl)ccc1[N+](=O)[O-] | inactive | 
40 | [O-][Cl+]O | inactive | 
41 | CCN(CC)CCO | inactive | 
42 | O=C(Oc1ccc(Br)cc1)N1CCN2CCC1CC2 | inactive | 
43 | O=[N+]([O-])C(Br)(CO)CO | inactive | 
44 | c1ccc(C2CO2)cc1 (centres undefined) | inactive | 
45 | c1ccc(N=Nc2ccccc2)cc1 | inactive | 
46 | Oc1ccc2ccc3cccc4ccc1c2c34 |  | 31.2 µM (active)
47 | CCC[CH2][Sn]([Cl])([CH2]CCC)[CH2]CCC |  | 0.162 µM (active)
48 | COP(=S)(OC)SCN1C(=O)c2ccccc2C1=O | inactive | 
49 | [Cl-].[Cl-].[Hg+2] |  | 36.5 µM (active)
50 | CCN(CC)N=O | inactive | 
51 | Nc1ccc(N=Nc2ccccc2)cc1 | inactive | 
52 | CCOC(=O)[C@]1(c2ccccc2)Oc2ccccc2[C@@H]1N | inactive | 
53 | c1ccc(NNc2ccccc2)cc1 | inactive | 
54 | CCCCCOC(=O)c1ccccc1C(=O)OCCCCC | inactive | 
55 | CCCCCCCCOC(=O)c1ccc(C(=O)OCCCCCCCC)c(C(=O)OCCCCCCCC)c1 | inactive | 
56 | O=[N+]([O-])c1ccc(Oc2ccc(Cl)cc2Cl)cc1 | inactive | 

Read-out: Plasminogen activator inhibitor-1 (PAI1), SERPINE1 (gene 5054)
Experiment: BSK_BE3C_PAI1: BioMAP Diversity Plus: BE3C Assay for Plasminogen activator inhibitor-1 (PAI1) Biomarker Activity (AID 2283037)
Settings: primary human bronchial epithelial cells; actives raise or lower the signal
Procedure, shortened: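 Primary human lung bronchial epithelial cells; chemical dosing; 24 h; PAI-1 measured by ELISA; bidirectional fit referenced to DMSO as negative control.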

Row | SMILES | outcome | AC50
57 | CC(C)(C)OOC(C)(C)CCC(C)(C)OOC(C)(C)C | inactive | 
58 | c1ccc2c(c1)oc1ccccc12 | inactive | 
59 | Nc1ccc([N+](=O)[O-])cc1 | inactive | 
60 | Nc1ccc(Oc2ccc(N)cc2)cc1 | inactive | 
61 | COC(=O)c1ccccc1N | inactive | 
62 | c1ccc2c(c1)-c1cccc3cccc-2c13 | inactive | 
63 | O=C(O)C1C2CCC(O2)C1C(=O)O (centres undefined) | inactive | 
64 | O=P(OCCCl)(OCCCl)OCCCl | inactive | 
65 | CC(C)(OOC(C)(C)c1ccccc1)c1ccccc1 | inactive | 
66 | CC(C)N(Cc1ccccc1)C(=O)C(C)(C)C | inactive | 
67 | CS(=O)(=O)NC(=O)c1cc(Oc2ccc(C(F)(F)F)cc2Cl)ccc1[N+](=O)[O-] | inactive | 
68 | [O-][Cl+]O | inactive | 
69 | CCN(CC)CCO | inactive | 
70 | O=C(Oc1ccc(Br)cc1)N1CCN2CCC1CC2 | inactive | 
71 | O=[N+]([O-])C(Br)(CO)CO | inactive | 
72 | c1ccc(C2CO2)cc1 (centres undefined) | inactive | 
73 | c1ccc(N=Nc2ccccc2)cc1 | inactive | 
74 | Oc1ccc2ccc3cccc4ccc1c2c34 |  | 27.5 µM (active)
75 | CCC[CH2][Sn]([Cl])([CH2]CCC)[CH2]CCC |  | 0.146 µM (active)
76 | COP(=S)(OC)SCN1C(=O)c2ccccc2C1=O | inactive | 
77 | [Cl-].[Cl-].[Hg+2] |  | 30.9 µM (active)
78 | CCN(CC)N=O | inactive | 
79 | Nc1ccc(N=Nc2ccccc2)cc1 | inactive | 
80 | CCOC(=O)[C@]1(c2ccccc2)Oc2ccccc2[C@@H]1N | inactive | 
81 | c1ccc(NNc2ccccc2)cc1 | inactive | 
82 | CCCCCOC(=O)c1ccccc1C(=O)OCCCCC | inactive | 
83 | CCCCCCCCOC(=O)c1ccc(C(=O)OCCCCCCCC)c(C(=O)OCCCCCCCC)c1 | inactive | 
84 | O=[N+]([O-])c1ccc(Oc2ccc(Cl)cc2Cl)cc1 | inactive | 
